Results: PubChem BioAssay AID624330 (Southern Research Specialized Biocontainment Screening …, 2012)
Screen size: about 340,000 compounds; about 2,100 (0.62%) were called active. Not all results are given here. Potency and affinity values are given separately. Unmarked numbers belong to inactive results.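 The calls were made as follows: active = first-screen hits whose inhibition reached a set limit at any dose in the follow-up dose series; inconclusive = inhibition above the set first-screen limit but never retested; inactive = the rest.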

Each compound was assayed against Rac GTPase-activating protein 1 (Homo sapiens) (UniProt Q9H0H5) (assay: MgcRacGAP GTPase-activating activity inhibitors, confirmation, biochemical, ADP Hunter fluorescence, primary and confirmatory (AID 624330;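 also: fluorescence reports GDP produced by GAP-driven GTP hydrolysis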)). Conditions: MgcRacGAP-stimulated Rac1 GTP hydrolysis, at 30 µM, active compounds read high, GST-tagged Rac1 F28L mutant substrate.
Chain of Rac GTPase-activating protein 1 (Homo sapiens) (Q9H0H5 whole entry, looked up): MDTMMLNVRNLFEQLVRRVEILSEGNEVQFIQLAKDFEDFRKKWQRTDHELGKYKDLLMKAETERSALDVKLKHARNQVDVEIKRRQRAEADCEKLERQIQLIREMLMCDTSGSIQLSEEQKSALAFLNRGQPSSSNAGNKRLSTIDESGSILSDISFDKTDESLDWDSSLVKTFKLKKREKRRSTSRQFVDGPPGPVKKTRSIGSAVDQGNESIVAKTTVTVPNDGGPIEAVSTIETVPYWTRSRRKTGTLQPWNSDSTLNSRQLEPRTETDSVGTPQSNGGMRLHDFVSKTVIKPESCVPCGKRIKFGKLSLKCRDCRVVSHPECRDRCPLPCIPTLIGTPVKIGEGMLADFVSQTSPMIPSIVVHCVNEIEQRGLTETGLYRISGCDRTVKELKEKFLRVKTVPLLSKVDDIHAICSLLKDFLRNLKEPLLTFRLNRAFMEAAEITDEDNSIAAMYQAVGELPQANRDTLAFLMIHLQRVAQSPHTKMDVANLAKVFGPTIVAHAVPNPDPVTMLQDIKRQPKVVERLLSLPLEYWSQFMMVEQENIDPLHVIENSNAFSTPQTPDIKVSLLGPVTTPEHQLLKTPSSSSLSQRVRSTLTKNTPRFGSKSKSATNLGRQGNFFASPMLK

SMILES	inhibition
CCCCc1ccc(NC(=S)NCCc2ccc(F)cc2)cc1	-17.2%
CCOc1ccc(-n2c(-c3ccco3)nc3c(cnn3-c3ccc(C)cc3)c2=O)cc1	2.66%
O=C(CN(Cc1ccco1)S(=O)(=O)c1ccccc1)N/N=C/c1ccccc1C(=O)O	8.11%
O=C(CN(Cc1ccco1)S(=O)(=O)c1ccccc1)N/N=C/c1cccc(O)c1	8.45%
COc1ccc(/C=N/NC(=O)CN(Cc2ccccc2)S(=O)(=O)c2ccc3c(c2)OCCO3)cc1	7.2%
Cc1ccc(/C=N/NC(=O)CN(Cc2ccccc2)S(=O)(=O)c2ccc3c(c2)OCCO3)cc1	2.63%
CN(C)CCCN=Cc1c(-c2ccccc2)[nH]n(-c2nc3ccccc3s2)c1=O	20.7%
O=C(NCc1ccc2c(c1)OCO2)Nc1cccc(Cl)c1	11.9%
COc1ccc(-c2nc3c(Br)c(N)c(Br)cc3o2)cc1	-0.217%
O=C(Oc1ccc2ccc(O)cc2c1)c1ccccc1Cl	18.6%
Nc1ccc2cc3ccccc3cc2c1	17.6%
Clc1ccc2nc3ccccc3cc2c1	2.87%
Nc1cccc(O)c1	18.5%
CCc1ccc(NC(=O)CSc2nc3ccccc3nc2N2CCCCC2)cc1	6.49%
O=C(Cc1c(F)cccc1Cl)c1ccc(O)cc1O	-1.08%
O=C(Cc1ccc(Cl)cc1)NNc1c(F)c(F)cc(F)c1F	5.43%
O=C(Cc1ccc(Cl)cc1)c1ccc(O)cc1	9.32%
Oc1ccc(/C=N/n2cnn(Cc3ccccc3Cl)c2=S)c(O)c1	8.66%
CCN1C(=O)C(C(=O)c2ccccc2)SC1=S (stereo not drawn)	2.79%
CSc1ncnc2c1ncn2CCCN1CCN(Cc2cccc3ccccc23)CC1	18.8%
O=C(Oc1ccccc1C(=O)Nc1ccccc1)c1ccc(Br)c([N+](=O)[O-])c1	14.5%

SMILES	inhibition
CC(=O)Nc1ccc(C(=O)OCC(=O)c2ccc(C)c([N+](=O)[O-])c2)cc1	-0.02%
O=C(c1ccc2snnc2c1)N1CCSCC1	12.5%
COc1ccc(OC)c(/C=N/N(C)c2ccccc2)c1	19.4%
COc1ccc(/C=N/N(c2ccccc2)c2ccccc2)cc1O	10.2%
CCOc1ccc(/C=N/N(C)c2ccccc2)cc1OC	8.29%
COc1cc(/C=N/S(=O)(=O)c2ccccc2)cc(OC)c1O	9.73%
COc1cc(/C=N/N(c2ccccc2)c2ccccc2)ccc1O	21%
CN(/N=C/c1cc(Br)cc(Br)c1O)c1ccccc1	5.13%
Cc1ccc(C(=O)N2CC=C(c3ccccc3)CC2)s1	-2.79%
CCCCN(C(=O)Nc1ccc(Cl)cc1)C1CCN(C(C)=O)CC1	12.3%
Cc1cc(NC(=O)c2ccc([N+](=O)[O-])cc2Cl)ccc1NC(=O)c1ccco1	5.16%
Cc1cccc(N=Cc2ccccc2O)c1C	6.78%
Oc1ccccc1C=Nc1cccc2ccccc12	12.9%
C=CCc1cccc(/C=N/c2ncccc2O)c1O	15.7%
Cc1ccc(N=Cc2cccc(O)c2O)c(C)c1	27.7%
C=CCc1cccc(C=Nc2ccc(Br)cc2)c1O	2.02%
Cc1ccccc1N=Cc1cccc(O)c1O	12.1%
COc1ccc(COCC(O)CN2CCC(CN3C(=O)c4cccc5cccc(c45)C3=O)CC2)cc1OC (stereo not drawn)	5.74%
O=C(c1cc(=O)c2ccccc2o1)N1CCCc2ccccc21	4.48%
O=C(O)CCCC(=O)Nc1nc2n(n1)C(c1ccc(F)cc1)CC(c1ccc(Cl)cc1)N2 (stereo not drawn)	-3.19%
Brc1ccc(CSc2nccn2-c2ccccc2)cc1	-2.52%

SMILES	inhibition
CCOc1ccc(-c2nnc(-c3ccccc3)n2-c2ccccc2)cc1	1.23%
CCOc1ccc(S(=O)(=O)NCCC(=O)OCC(=O)N2CC(=O)Nc3ccccc32)cc1	2.23%
CCN(CC)S(=O)(=O)c1ccc(Cl)c(NC(=O)COC(=O)c2cc(-c3ccccc3Cl)nc3ccccc23)c1	5.1%
CC(C)N(Cc1nccn1C)C(=O)c1ccc2oc(CCCc3ccccc3)nc2c1	-4.5%
Cc1oc(-c2ccccc2)cc1C(=O)Nc1ccccc1	19.3%
COc1ccc(NC(=O)Nc2ccc(OC)cc2)cc1	4.31%
COc1cc(OC)c(C(=O)Nc2ccncc2)cc1OC	6.31%
COc1ccc(NC(=O)c2cc(-c3ccccc3)oc2C)cc1	8.42%
COc1ccc(NC(=S)c2ccc(N(C)C)cc2)cc1	6.87%
COc1cc(C(=O)Nc2ccc(N(C)C)cc2)c([N+](=O)[O-])cc1OC	19.1%
CCOc1ccccc1C(=O)NCC(=O)NCC(C)(C)N1CCOCC1	3.54%
O=C(C1COc2ccccc2O1)N1CCN(c2nc3c(F)cc(F)cc3s2)CC1 (stereo not drawn)	1.62%
CCOC(=O)C1CCCN(S(=O)(=O)c2c(C)c(C)cc(C)c2C)C1 (stereo not drawn)	3.51%
COC(=O)C1=C(C(=O)c2ccccc2)C(c2cccs2)n2nnnc2N1 (stereo not drawn)	12.1%
CCN(c1ccccc1)S(=O)(=O)c1cccc(C(=O)Nc2cccc(C)n2)c1	16.5%
CCC1CCCCN1C(=O)CSc1nc(N)cc(=O)[nH]1 (stereo not drawn)	9.52%
COc1ccc(Cl)cc1NCCC(O)c1ccc(F)cc1 (stereo not drawn)	10.5%
COc1ccc(C(O)CNc2ccc(C)cc2)cc1 (stereo not drawn)	12.6%
Cc1cccc(NC(=O)c2ccc(COc3ccccc3)o2)n1	-1.27%
CC(C)(CC(=O)OCC(=O)Nc1ccccc1F)CC1=NS(=O)(=O)c2ccccc2N1	8.87%
CCOC(=O)C1(CC2CCCCO2)CCN(C(=O)Nc2ccc(C)c(C)c2)CC1 (stereo not drawn)	8.55%
